# Assay outcomes as filed in PubChem BioAssay.
# TDP1 block = qHTS Assay for Inhibitors of Tyrosyl-DNA Phosphodiesterase (TDP1). Potency, µM (top dose mostly 130 µM), inactives show at the highest dose activity change, negative = inhibition, usual class: inhibitors. recombinant TDP1, AlphaScreen DNA substrate cleavage. Tyrosyl-DNA phosphodiesterase 1 (Homo sapiens), Q9NUW8. 350,000 compounds, 0.28% hits. AID 485290, 2010; also: potency is read from the fitted curve at half-maximal effect; % is scaled to controls: 0 for no effect and ±100 for the full control effect; nearly all actives have a fitted effect of over 40% in size
# Target sequence (Q9NUW8 whole entry, looked up): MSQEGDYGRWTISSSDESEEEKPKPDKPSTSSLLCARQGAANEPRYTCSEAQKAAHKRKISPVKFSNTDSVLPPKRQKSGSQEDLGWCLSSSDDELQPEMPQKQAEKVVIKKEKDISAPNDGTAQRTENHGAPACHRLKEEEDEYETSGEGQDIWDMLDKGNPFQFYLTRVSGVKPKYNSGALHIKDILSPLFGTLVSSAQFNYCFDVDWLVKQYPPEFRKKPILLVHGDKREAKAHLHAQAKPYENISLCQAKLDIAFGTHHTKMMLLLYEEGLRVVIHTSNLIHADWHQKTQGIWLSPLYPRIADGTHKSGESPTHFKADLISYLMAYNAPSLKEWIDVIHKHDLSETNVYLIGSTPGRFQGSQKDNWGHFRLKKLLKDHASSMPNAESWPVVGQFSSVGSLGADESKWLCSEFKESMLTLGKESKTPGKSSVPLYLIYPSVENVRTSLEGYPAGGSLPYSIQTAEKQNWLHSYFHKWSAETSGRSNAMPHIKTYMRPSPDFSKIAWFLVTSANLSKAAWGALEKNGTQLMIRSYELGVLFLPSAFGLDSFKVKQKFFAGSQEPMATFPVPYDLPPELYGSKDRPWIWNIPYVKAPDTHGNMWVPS
#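 Recombinant E. coli-expressed Tdp1 (1 nM) preincubated with compound 15 min at RT, then 5'-biotin/3'-phosphotyrosine-FITC DNA substrate (15 nM) added for 5 min. AlphaScreen beads (10 ug/ml) added, 10 min RT; tyrosine-FITC cleavage read as signal loss.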
# HepG2 tox = qHTS for Inhibitors of TGF-b: Cytotox Counterscreen | HepG2 CAGA-GFP viability, ATP luminescence, 18 h | Potency, µM (titrated, usually from 46.1 µM), without a hit: top-dose activity change, negative = cytotoxicity, usual class: cytotoxic | 410,000 compounds, 0.76% hits; also: potency is read from the fitted curve at half-maximal effect
#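 CellTiter-Glo luminescence gave cytotoxicity after 18 hours at 37 degrees C. The cells were HepG2 CAGA-GFP in 1% FBS DMEM, stimulated with 500 pg/mL TGF-beta after compound addition. %Activity was normalised to no-cell wells (complete cell-killing) and DMSO (no toxicity), and curves were fitted and classified.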
# DT40 TDP1 no CPT = qHTS for Inhibitors of human tyrosyl-DNA phosphodiesterase 1 (TDP1): qHTS in cells in absence of CPT; DT40 Tdp1-/- hTDP1 cells, no CPT, ATP luminescence, 48 h; Potency, µM (doses to about 46.2 µM), for the others: at the top dose activity change, negative = growth inhibition, actives largely listed as inhibitors; 420,000 compounds, 15% hits; also: potency is read from the fitted curve at half-maximal effect; % is scaled to controls: 0 for no effect and ±100 for the full control effect; nearly all actives have a fitted effect of over 55% in size
#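 DT40 Tdp1-/-;hTDP1 cells, no CPT (DMSO vehicle only), 400 cells/well; compounds pin-transferred; ≥48 hr, 37 °C; CellTiter-Glo 30 min RT dark, luminescence read.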
# DT40 TDP1 CPT = qHTS for Inhibitors of human tyrosyl-DNA phosphodiesterase 1 (TDP1): qHTS in cells in presence of CPT; chicken DT40 Tdp1-/-;hTDP1 cells + 20 nM CPT, ATP luminescence, 48 h; Potency, µM (top dose mostly 46.2 µM), inactives show top-dose activity change, negative = growth inhibition, usual class: inhibitors; 420,000 compounds, 12% hits; AID 686979, 2013; also: potency is read from the fitted curve at half-maximal effect; % is scaled to controls: 0 for no effect and ±100 for the full control effect; nearly all actives have a fitted effect of over 55% in size
#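 Chicken DT40 Tdp1-/- cells stably complemented with human TDP1 were seeded at 400 cells/well in medium containing 20 nM camptothecin, exposed to pin-transferred compounds, and grown at 37 °C for at least 48 hr. Viability was read as ATP luminescence.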
# TGFb SMAD3 inh = qHTS for Inhibitors of TGF-b. 410,000 compounds, 1.2% hits. AID 588855, 2011. HepG2 CAGA-GFP TGF-b/SMAD3 reporter, GFP fluorescence, 18 h; TGF-beta stimulated, 500 pg/mL final. Potency, µM (doses to about 46.1 µM), inactives show at the top dose activity, negative = inhibition, hits mostly inhibitors; also: potency is read from the fitted curve at half-maximal effect; % is scaled to controls: 0 for no effect and ±100 for the full control effect; nearly all actives have a fitted effect of over 65% in size
#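 HEPG2 CAGA-GFP reporter cells (1000/well, DMEM with 1% FBS) received compounds, then recombinant TGF-beta at 500 pg/mL final for 18 hours at 37 degrees C. Per-cell GFP summed per well was normalised to unstimulated and stimulated DMSO controls before curve fitting.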
# IL1B secr inh = qHTS for Inhibitors of Inflammasome Signaling: IL-1-beta AlphaLISA Primary Screen; THP-1 LPS/ATP IL-1B secretion, AlphaLISA, 16 h; active compounds read low; activity change, % at 57.5 µM; 360,000 compounds, 4.7% hits; in the data active = activity change below about -50%; inconclusive = mostly about -30% to -49%; also: % is scaled to controls: 0 for no effect and ±100 for the full control effect
#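 THP-1 cells pretreated 1 hr with compounds (up to 57.5 uM final), then stimulated with LPS (250 ng/mL final) plus ATP (1.25 mM final); secreted IL-1B measured by AlphaLISA after 16 hr, decreased signal indicating inhibition.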
# Numbers without * were called inactive; ? = inconclusive; . = no result shown; [ ] = dose if it differs, or a comment. A selection: hits, their analogues and other compounds. The true share with any hit is near 19%. Unless noted, calls follow the shape of the dose curve; as a rule, active = well fitted curve in the direction sought with a large enough effect; inconclusive = small, poorly fitted or top-dose-only effect, or another doubt; inactive = no such curve, though single readings can be large; an effect the other way counts as inactive or inconclusive.
SMILES,TDP1 block,HepG2 tox,DT40 TDP1 no CPT,DT40 TDP1 CPT,TGFb SMAD3 inh,IL1B secr inh
Nc1ccccc1S(=O)(=O)NC1=NCCCCC1,0.6%,-4.6%,-6.2%,0.0%,-11.6%,0.0
Cc1ccc(NC(=O)/C=C/c2ccc([N+](=O)[O-])s2)cc1,0.0%,-12.6%,3.66µM*,3.26µM*,-30.4%,-95.9*
Cc1ccc(-c2csc(-c3c(N)c(C(=O)c4ccc5c(c4)OCO5)n4ccccc34)n2)cc1,2.5%,1.1%,?,?,1.7%,.
COc1ccc(-c2cc(=Nc3ccc(C)cc3)c3ccccc3o2)cc1,6.2%,-21.6%,?,?,-5.2%,?
CCOC(=O)C1=NN(c2ccccc2)C2(S1)SC(C(C)=O)=C(C)N2c1ccccc1 (centres undefined),9.3%,-29.4%,14.6µM*,?,-6.0%,-20.1
O=c1c(=Nc2ccccc2O)c(=O)c2ccccc12,0.6%,-9.7%,11.6µM*,7.31µM*,1.4%,-16.3
O=C(c1cnccn1)N1CCC[C@@]2(CCN(Cc3nccs3)C2)C1,.,.,-4.0%,7.6%,.,.
COc1ccc(C2C(=O)N(C3CCC(C)CC3)CC(=O)N2C2CCCCC2)cc1OC (centres undefined),5.2%,1.0%,?,?,-2.0%,.
Cn1c(SCC2CCCO2)nnc1C1CCN(Cc2ccco2)CC1 (centres undefined),.,.,-5.0%,16.1%,.,.
CC(=O)Nc1ccc2c(c1)nc(C)n2Cc1ccccc1,.,10.2%,1.0%,9.9%,-0.9%,-6.0
Cc1cccc(NCc2nc3ccccc3n2C)c1,7.0%,-21.7%,-5.8%,-7.4%,25.4%,4.8
COCCNC(=O)c1nn(-c2ccc(Cl)cc2)nc1CO,0.0%,-19.0%,2.0%,-14.7%,-8.2%,.
CC(=O)c1ccccc1NC(=O)COc1ccc(N(C)S(=O)(=O)c2ccc(C)c(C)c2)cc1,0.4%,-12.1%,11.6µM*,20.6µM*,-6.3%,46.8
COc1ccc(-c2nc3ccc(C)cn3c2Nc2ccc3c(c2)OCO3)cc1,4.7%,-4.3%,4.6%,-15.0%,-7.4%,.
COc1cc(OC)c2c(-c3cccc(/C=C/c4ccc(F)cc4)c3)cc(=O)oc2c1,-0.2%[56.1 µM],-23.6%,18.4µM*,20.6µM*,-27.1%,2.7
Cc1cccc(NC(=O)c2nc[nH]c2C(=O)N[C@@H](C)c2ccccc2)c1,0.3%,-45.1%,29.1µM*,23.1µM*,?,?
CCN(CC)S(=O)(=O)c1ccc(N2CCCC2)c(NC(=O)C2CSC3(C)CCC(=O)N23)c1 (centres undefined),.,-43.6%,?,?,-7.3%,-23.6
CCCOc1ccc(C(=O)Nc2ccc3nn(-c4ccc(OC)c(Cl)c4)nc3c2)cc1,-3.1%[12.3 µM],-5.4%,?,-21.8%,-20.4%,.
O=C1CN(C(=O)Cn2ncc(Cl)c(Cl)c2=O)c2ccccc2N1,4.9%,0.7%,8.2µM*,7.31µM*,-17.5%,-105.7*
CC(C)CO/N=C1/C[C@@H](O)[C@@H](O)[C@@H]2[C@@H]3C(=O)N(Cc4ccccc4)C(=O)[C@H]3CC[C@@H]12,2.6%[21 µM],.,.,.,.,.
COc1cccc(-c2csc(-c3c(N)c(C(=O)c4ccccc4)n4ccccc34)n2)c1,-5.1%,1.2%,16.4µM*,?,-0.3%,.
CCOC(=O)CC(=O)CSc1nc2c(c(C)c1C#N)CCC2,0.9%,-5.7%,7.31µM*,14.6µM*,-3.1%,11.0
